# According to PubChem BioAssay (NCATS):
# Active and inactive are the calls of the source. Calls follow the shape of the dose curve; as a rule, active = well fitted curve in the direction sought with a large enough effect; inactive = no such curve, though single readings can be large or run the other way.
# Biological target: Alpha-galactosidase (Coffea arabica) (UniProt Q42656)
# Assay: Counterscreen for Glucocerebrosidase Inhibitors: qHTS Assay for Coffee Bean alpha-Galactosidase at pH 5.9 (AID 998)
# Conditions: coffee bean alpha-galactosidase enzyme assay; series mostly up to 76.9 µM
# In short: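 Fluorogenic 4-MU substrate hydrolysis, 80 uM substrate and 2 nM coffee bean alpha-galactosidase, pH 5.9 citrate buffer, 20 min at room temperature, then NaOH/glycine stop. Titration 0.7 nM–77 uM, normalized to no-enzyme and enzyme controls, AC50 via Hill equation.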
# Chain of Alpha-galactosidase (Coffea arabica) (Q42656 whole entry, looked up): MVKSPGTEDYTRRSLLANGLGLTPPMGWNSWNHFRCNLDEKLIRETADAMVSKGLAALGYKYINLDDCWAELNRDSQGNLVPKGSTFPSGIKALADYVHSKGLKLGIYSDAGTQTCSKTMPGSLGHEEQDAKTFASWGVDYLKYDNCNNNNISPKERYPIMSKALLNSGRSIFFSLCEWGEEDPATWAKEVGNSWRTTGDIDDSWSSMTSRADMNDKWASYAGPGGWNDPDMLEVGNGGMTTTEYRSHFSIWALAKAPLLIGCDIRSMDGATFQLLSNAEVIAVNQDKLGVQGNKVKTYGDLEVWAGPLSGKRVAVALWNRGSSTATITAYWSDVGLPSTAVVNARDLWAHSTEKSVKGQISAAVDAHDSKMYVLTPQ
row,SMILES,outcome
1,CN(C)CCOC(=O)COc1ccc(Cl)cc1,inactive
2,Cc1nc2ccccn2c(=O)c1CCN1CCC(C(=O)c2ccc(F)cc2)CC1,inactive
3,Nc1nc2ccc(OC(F)(F)F)cc2s1,inactive
4,Nc1ccc(S(=O)(=O)Nc2ccnn2-c2ccccc2)cc1,inactive
5,CNCCC=C1c2ccccc2CCc2ccccc21,inactive
6,CN1C(C(=O)Nc2ccccn2)=C(O)c2ccccc2S1(=O)=O,inactive
7,CCCCCCCCCCCCCCCC(=O)NCCO,inactive
8,NC1CCN(c2cccc(Cl)n2)CC1,inactive
9,O=c1[nH]cnc2[nH]ncc12,inactive
10,COc1cc(NS(C)(=O)=O)ccc1Nc1c2ccccc2nc2ccccc12,inactive
11,O=C(O)CN(CCN(CC(=O)O)CC(=O)O)CCN(CC(=O)O)CC(=O)O,inactive
12,O=c1c(-c2ccc(O)cc2)coc2cc(O)cc(O)c12,inactive
13,CN1CCN(CC(=O)N2c3ccccc3C(=O)Nc3cccnc32)CC1,inactive
